Source: ChEMBL document CHEMBL1961873, “Compounds: GSK PKIS; Assays: Nanosyn kinase panel” (2012)

What was measured:
[1] = target: T1, Serine/threonine-protein kinase D2 (Homo sapiens) (UniProt Q9BZL6); settings: at 1 µM;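 note: mean value of PRKD2 inhibition, from the GSK PKIS screening panel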
T1 sequence (whole entry): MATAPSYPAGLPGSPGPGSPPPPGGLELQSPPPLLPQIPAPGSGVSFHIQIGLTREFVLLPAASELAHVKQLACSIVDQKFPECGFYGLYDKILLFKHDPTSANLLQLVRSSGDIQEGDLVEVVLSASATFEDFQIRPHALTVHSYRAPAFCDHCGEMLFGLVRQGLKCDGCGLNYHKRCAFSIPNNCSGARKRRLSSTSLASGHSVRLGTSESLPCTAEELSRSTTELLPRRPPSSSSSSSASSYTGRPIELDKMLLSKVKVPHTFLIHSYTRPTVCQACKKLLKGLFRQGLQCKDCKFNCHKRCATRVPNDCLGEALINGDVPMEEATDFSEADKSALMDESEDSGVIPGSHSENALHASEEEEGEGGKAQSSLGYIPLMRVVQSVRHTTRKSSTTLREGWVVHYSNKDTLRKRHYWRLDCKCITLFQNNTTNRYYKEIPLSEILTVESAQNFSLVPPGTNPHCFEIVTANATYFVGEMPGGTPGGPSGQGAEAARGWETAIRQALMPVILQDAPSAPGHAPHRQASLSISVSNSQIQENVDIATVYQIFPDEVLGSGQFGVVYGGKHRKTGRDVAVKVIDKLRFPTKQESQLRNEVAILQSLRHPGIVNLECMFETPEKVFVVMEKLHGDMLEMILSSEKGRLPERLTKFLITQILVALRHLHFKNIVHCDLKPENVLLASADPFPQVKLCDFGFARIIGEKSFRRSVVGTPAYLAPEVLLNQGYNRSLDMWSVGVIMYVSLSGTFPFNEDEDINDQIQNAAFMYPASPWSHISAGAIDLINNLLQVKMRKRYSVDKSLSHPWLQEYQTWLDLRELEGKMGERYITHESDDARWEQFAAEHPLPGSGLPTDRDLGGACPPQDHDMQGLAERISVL

[2] = target: T2, Serine/threonine-protein kinase D3 (Homo sapiens) (UniProt O94806); settings: at 0.1 µM
T2 sequence (whole entry): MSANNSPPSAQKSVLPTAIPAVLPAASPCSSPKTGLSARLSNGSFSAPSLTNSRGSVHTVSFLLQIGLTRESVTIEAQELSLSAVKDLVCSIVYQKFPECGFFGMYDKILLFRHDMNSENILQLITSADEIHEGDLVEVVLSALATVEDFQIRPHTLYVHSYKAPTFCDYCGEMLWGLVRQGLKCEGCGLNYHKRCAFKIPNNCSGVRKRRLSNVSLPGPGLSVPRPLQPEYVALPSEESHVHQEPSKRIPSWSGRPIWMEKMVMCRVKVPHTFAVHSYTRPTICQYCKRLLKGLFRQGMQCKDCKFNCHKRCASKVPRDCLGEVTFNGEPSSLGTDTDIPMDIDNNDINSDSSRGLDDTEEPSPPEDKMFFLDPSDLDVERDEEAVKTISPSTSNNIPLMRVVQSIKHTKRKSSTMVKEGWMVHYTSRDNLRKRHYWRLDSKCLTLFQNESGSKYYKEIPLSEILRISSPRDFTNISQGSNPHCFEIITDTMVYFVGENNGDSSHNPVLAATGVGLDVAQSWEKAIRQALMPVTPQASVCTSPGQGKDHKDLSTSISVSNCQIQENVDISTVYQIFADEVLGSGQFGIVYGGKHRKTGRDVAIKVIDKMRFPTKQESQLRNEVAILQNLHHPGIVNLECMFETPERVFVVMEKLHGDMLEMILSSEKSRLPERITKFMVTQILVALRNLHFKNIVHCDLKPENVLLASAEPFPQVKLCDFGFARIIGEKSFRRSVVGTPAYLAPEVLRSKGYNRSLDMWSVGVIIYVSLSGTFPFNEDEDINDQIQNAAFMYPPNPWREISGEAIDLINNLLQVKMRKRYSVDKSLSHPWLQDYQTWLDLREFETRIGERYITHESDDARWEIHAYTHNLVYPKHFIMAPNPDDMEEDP

[3] = target: T2, Serine/threonine-protein kinase D3 (Homo sapiens); settings: at 1 µM
[4] = target: T3, cGMP-dependent protein kinase 1 (Homo sapiens) (UniProt Q13976); settings: at 0.1 µM
T3 sequence (whole entry): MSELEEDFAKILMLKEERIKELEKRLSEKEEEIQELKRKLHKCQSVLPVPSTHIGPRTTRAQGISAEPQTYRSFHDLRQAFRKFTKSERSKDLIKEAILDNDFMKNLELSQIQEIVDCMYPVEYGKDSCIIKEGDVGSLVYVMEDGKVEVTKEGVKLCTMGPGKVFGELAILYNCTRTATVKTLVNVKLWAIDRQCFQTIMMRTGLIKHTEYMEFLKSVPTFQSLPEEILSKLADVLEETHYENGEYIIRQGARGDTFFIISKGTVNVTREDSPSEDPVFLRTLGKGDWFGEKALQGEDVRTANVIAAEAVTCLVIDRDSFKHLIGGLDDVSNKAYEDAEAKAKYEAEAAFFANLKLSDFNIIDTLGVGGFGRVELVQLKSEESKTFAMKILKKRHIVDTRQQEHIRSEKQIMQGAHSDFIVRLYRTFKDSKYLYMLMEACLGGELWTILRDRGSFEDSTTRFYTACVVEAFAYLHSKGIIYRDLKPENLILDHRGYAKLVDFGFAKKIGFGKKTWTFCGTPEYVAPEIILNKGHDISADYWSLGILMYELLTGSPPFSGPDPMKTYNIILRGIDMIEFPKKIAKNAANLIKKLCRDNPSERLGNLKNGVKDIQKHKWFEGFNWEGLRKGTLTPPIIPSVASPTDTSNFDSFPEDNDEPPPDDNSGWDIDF

[5] = target: T3, cGMP-dependent protein kinase 1 (Homo sapiens); settings: at 1 µM
[6] = target: T4, cGMP-dependent protein kinase 2 (Homo sapiens) (UniProt Q13237); settings: at 0.1 µM
T4 sequence (whole entry): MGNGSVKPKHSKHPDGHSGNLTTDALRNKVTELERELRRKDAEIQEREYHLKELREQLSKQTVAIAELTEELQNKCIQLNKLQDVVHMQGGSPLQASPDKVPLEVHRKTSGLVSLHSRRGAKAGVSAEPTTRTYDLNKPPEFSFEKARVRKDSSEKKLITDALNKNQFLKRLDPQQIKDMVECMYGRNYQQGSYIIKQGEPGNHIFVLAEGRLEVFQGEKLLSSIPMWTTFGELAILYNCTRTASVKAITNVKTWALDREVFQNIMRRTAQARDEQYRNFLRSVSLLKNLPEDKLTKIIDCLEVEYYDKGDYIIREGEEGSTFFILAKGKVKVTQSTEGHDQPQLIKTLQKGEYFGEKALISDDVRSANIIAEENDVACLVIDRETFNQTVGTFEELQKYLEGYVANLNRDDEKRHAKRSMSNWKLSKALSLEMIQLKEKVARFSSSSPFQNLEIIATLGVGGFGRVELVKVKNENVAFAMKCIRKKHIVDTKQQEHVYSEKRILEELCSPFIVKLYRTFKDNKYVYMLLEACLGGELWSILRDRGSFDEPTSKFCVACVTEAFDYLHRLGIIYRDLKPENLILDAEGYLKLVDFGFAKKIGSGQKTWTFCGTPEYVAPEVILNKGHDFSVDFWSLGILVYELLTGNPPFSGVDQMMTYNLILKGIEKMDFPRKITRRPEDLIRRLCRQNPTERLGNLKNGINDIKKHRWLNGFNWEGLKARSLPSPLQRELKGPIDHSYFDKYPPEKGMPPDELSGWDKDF

[7] = target: T4, cGMP-dependent protein kinase 2 (Homo sapiens); settings: at 1 µM
[8] = target: T5, cAMP-dependent protein kinase catalytic subunit PRKX (Homo sapiens) (UniProt P51817); settings: at 0.1 µM
T5 sequence (whole entry): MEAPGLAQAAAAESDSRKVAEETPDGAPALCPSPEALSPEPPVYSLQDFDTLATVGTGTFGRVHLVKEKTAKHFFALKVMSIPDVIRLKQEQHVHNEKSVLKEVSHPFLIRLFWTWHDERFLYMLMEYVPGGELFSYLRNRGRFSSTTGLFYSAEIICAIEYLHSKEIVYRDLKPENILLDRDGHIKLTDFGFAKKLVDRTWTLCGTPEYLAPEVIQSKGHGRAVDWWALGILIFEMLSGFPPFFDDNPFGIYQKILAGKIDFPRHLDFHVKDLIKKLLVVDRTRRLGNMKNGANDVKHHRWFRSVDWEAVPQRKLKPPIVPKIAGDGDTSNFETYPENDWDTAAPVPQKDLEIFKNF

[9] = target: T5, cAMP-dependent protein kinase catalytic subunit PRKX (Homo sapiens); settings: at 1 µM
[10] = target: Rho-associated protein kinase 1 (Homo sapiens) (UniProt Q13464); settings: at 0.1 µM;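 note: values are mean percent inhibition of ROCK1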
Sequence of Rho-associated protein kinase 1 (Homo sapiens) (Q13464 2-1354 limits assumed): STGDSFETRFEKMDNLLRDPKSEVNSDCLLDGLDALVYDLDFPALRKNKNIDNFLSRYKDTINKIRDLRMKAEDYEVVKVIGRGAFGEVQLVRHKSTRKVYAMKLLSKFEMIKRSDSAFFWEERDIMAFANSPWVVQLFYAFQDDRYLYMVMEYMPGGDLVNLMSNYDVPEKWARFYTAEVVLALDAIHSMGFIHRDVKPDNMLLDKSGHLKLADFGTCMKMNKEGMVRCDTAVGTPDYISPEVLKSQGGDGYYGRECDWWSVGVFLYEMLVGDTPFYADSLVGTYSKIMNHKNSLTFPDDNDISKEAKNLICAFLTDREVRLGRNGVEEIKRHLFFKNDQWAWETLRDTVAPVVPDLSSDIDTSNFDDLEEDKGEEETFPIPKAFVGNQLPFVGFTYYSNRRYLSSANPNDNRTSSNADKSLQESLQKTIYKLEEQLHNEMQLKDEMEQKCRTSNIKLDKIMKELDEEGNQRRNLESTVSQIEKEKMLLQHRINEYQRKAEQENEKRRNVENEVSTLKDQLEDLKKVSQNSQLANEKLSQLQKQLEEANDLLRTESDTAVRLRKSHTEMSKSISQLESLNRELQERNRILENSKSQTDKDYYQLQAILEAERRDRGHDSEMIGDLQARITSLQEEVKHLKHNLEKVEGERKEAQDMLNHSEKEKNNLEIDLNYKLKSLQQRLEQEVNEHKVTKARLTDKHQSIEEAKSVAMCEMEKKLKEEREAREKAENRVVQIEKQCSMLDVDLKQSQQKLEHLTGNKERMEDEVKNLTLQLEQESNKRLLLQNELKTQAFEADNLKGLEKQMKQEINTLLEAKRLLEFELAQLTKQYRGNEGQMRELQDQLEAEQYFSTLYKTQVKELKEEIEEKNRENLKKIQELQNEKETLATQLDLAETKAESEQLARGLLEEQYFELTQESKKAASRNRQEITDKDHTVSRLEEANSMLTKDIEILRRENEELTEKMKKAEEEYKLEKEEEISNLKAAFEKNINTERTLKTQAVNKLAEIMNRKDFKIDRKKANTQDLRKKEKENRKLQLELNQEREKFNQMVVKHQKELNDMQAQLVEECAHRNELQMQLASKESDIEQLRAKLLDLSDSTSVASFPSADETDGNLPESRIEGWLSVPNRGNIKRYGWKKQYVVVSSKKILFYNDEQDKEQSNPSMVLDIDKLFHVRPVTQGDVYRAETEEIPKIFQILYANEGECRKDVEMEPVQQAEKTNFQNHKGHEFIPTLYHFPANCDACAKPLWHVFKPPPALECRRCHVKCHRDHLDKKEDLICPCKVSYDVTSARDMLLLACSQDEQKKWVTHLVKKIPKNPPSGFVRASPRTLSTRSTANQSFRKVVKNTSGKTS

SMILES | inhibition [1] [%] | inhibition [2] [%] | inhibition [3] [%] | inhibition [4] [%] | inhibition [5] [%] | inhibition [6] [%] | inhibition [7] [%] | inhibition [8] [%] | inhibition [9] [%] | inhibition [10] [%]
Nc1ncnc2occ(-c3ccc(NC(=O)Nc4cccc(C(F)(F)F)c4)cc3)c12 | 4.09 | 5.37 | 5.91 | 3.04 | 1.94 | 2.46 | 3.85 | 1.94 | 3.42 | 4.04
NS(=O)(=O)c1cccc(-c2ccc3c(NC(=O)C4CC4)n[nH]c3c2)c1 | -0.76 | -0.43 | 0.3 | 0.48 | 0.57 | 0.6 | 1.3 | 0.01 | 1.02 | 1.29
CC(C)=Cc1cccc2c1/C(=N/Nc1ccc(S(N)(=O)=O)cc1)C(=O)N2 | 12.2 | 1.39 | 8.68 | 1.14 | 4.69 | 1.13 | 7.29 | 1.11 | 1.36 | 1.3
O=C(Nc1n[nH]c2nc(-c3ccco3)c(Br)cc12)C1CC1 | 5.03 | 3.1 | 4.81 | 2.39 | 3.36 | 1.15 | 1.85 | 1.8 | -0.27 | 0.16
Cc1cc(O)cc(C)c1/C=C/c1cncc(-c2nn[nH]n2)c1 | 4.1 | 2.66 | 4.77 | 2.15 | 4.8 | 2.47 | 3.8 | 1.59 | 1.75 | 1.38
CCCN1CCC(Oc2cc(Nc3nc(Nc4cccc(F)c4C(N)=O)c4cc[nH]c4n3)c(OC)cc2Cl)CC1 | 8.74 | 0.21 | 17.1 | 1.4 | 3.67 | 0.8 | 3.46 | 7.71 | 7.12 | 0.94
Cc1nnc(-c2ccc(C)c(-c3ccc(C(=O)Nc4cccc(C#N)c4)cc3)c2)o1 | 3.13 | 2.37 | 3.16 | 0.21 | 2.16 | 1.21 | 3.35 | 0.63 | 1.68 | -0.21
CCN1CCC(CC(=O)Nc2n[nH]c3nc(-c4cccs4)c(Br)cc23)CC1 | -1.32 | -2.16 | -0.88 | -1.47 | -0.36 | -0.23 | 1.17 | -0.98 | 0.48 | 0.12
